Where “and” joins values, the source holds several entries; their conditions need not be identical. Identical values can stand only once. Records with an inconclusive call do not appear. Calls of active or inactive are those of the source. Unless noted, the call rests on the fitted dose curve; in most records, active means well fitted curve in the direction sought with a large enough effect in the repeat runs; inconclusive means weak or mixed curves; inactive means no such curve, though single readings can be large; an effect the other way counts as inactive or inconclusive.
Key:
[1] = qHTS assay to identify small molecule antagonists of the estrogen related receptor (ERR) signaling pathway from Tox21 library - cell viability counter screen (AID 1224834); further: nearly all actives have a fitted effect of over 30% in size; further: potency means the concentration at half of the fitted maximal effect
Summary of the method: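 In this quantitative HTS format, ERR cells receive compounds in DMSO and are incubated for 17.5 h at 37 C. Live-cell protease activity is then detected with CellTiter-Fluor.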

[2] = molecular target: Luciferin 4-monooxygenase (Photinus pyralis) (UniProt P08659); assay: qHTS assay to identify small molecule inhibitors of firefly luciferase (AID 1224835); further: nearly all actives have a fitted effect of over 25% in size; further: potency means the concentration at half of the fitted maximal effect; on activity change, negative = inhibition: series mostly up to about 120 µM
Chain of Luciferin 4-monooxygenase (Photinus pyralis) (P08659 whole entry, looked up): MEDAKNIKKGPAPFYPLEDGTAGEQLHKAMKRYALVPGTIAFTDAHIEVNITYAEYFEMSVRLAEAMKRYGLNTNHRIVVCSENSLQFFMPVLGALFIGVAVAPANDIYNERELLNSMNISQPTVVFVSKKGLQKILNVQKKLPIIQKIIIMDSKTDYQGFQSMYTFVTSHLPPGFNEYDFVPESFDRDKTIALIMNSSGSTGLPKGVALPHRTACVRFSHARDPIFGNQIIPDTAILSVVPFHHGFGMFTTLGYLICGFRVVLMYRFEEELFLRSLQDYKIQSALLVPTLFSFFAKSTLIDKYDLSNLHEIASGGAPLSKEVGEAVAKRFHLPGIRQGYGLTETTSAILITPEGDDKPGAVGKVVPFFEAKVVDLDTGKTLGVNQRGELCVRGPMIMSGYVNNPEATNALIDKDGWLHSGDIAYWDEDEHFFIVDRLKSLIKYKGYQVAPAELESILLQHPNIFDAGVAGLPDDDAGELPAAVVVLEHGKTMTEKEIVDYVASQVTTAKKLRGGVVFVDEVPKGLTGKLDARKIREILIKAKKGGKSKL
Summary of the method: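 Biochemical qHTS: compounds run as interplate titrations against purified firefly enzyme, with D-luciferin and ATP each at its KM concentration. Light output recorded by CCD imaging.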

[3] = qHTS assay to identify small molecule agonists of the constitutive androstane receptor (CAR) signaling pathway - cell viability counter screen (AID 1224836); further: series mostly up to about 92 µM; nearly all actives have a fitted effect of over 45% in size
Summary of the method: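 HepG2-CYP2B6-hCAR, 2500 cells/well, 4 h pre-incubation; cpd 15 conc + PK11195 0.75 uM final; 23 h, 37 C/5% CO2; CellTiter-Fluor, fluorescence.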

[4] = qHTS assay to identify small molecule antagonists of the constitutive androstane receptor (CAR) signaling pathway - cell viability counter screen (AID 1224837); further: series mostly up to about 92 µM; nearly all actives have a fitted effect of over 45% in size
Summary of the method: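 In quantitative HTS format, compounds at 15 concentrations were applied to HepG2 cells double-transfected with hCAR and CYP2B6-2.2kb under 50 nM CITCO stimulation; live-cell protease activity was read after 23 hr via CellTiter-Fluor.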

[5] = molecular target: Nuclear receptor subfamily 1 group I member 3 (Homo sapiens) (UniProt Q14994); assay: qHTS assay to identify small molecule agonists of the constitutive androstane receptor (CAR) signaling pathway (AID 1224839); further: nearly all actives have a fitted effect of over 15% in size; further: potency means the concentration at half of the fitted maximal effect;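 on activation: HepG2 cells stably carrying human CAR and a CYP2B6 luciferase reporter; series mostly up to about 92 µM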
Chain of Nuclear receptor subfamily 1 group I member 3 (Homo sapiens) (Q14994 whole entry, looked up): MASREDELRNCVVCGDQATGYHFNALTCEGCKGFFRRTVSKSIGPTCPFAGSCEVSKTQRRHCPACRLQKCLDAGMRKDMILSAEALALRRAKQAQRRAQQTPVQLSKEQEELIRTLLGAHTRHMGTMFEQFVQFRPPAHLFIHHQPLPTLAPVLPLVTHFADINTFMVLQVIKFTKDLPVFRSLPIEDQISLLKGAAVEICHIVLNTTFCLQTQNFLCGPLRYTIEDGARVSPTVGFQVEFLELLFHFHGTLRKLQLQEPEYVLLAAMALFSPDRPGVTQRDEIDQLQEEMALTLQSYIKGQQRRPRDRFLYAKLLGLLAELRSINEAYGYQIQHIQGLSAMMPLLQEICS
Summary of the method: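 HepG2-CYP2B6-hCAR cells, 2500/well, 4 h pre-incubation; compounds 15 conc.; PK11195 0.75 uM final; 24 h, 37 C/5% CO2; ONE-Glo luciferase read.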

[6] = qHTS assay to identify small molecule antagonists of the estrogen related receptor signaling pathway with the pleiotropic PPARgamma coactivator (PGC) from Tox21 10K library - cell viability counter screen (AID 1224840; active means well fitted cell-killing curve with a large enough effect in the repeat runs, not every such curve was filed as active; further: nearly all actives have a fitted effect of over 40% in size)
Summary of the method: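 Viability counter screen, PGC/ERR cells: 17.5 h compound exposure at 37 C, CellTiter-Fluor fluorescence endpoint.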

[7] = qHTS assay to identify small molecule antagonists of the estrogen related receptor signaling pathway with the pleiotropic PPARgamma coactivator (PGC) from Tox21 10K library (AID 1224841; call rule not given here; further: series mostly up to about 92 µM; actives are mostly falling curves and most rising ones were filed inactive; nearly all actives have a fitted effect of over 50% in size)
Summary of the method: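 In the PGC/ERR line, DMSO solutions of test chemicals are pin-delivered to 2,000 cells/well six hours after dispensing. Following eighteen hours' incubation, One-Glo reagent is added and luminescence recorded.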

[8] = qHTS assay to identify small molecule agonists of the estrogen related receptor signaling pathway with the pleiotropic PPARgamma coactivator (PGC) from Tox21 10K library (AID 1224842); further: nearly all actives have a fitted effect of over 15% in size
Summary of the method: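 PGC/ERR reporter cell line, 2,000 cells per well, incubated 6 h at 37 C before 23 nL compound in DMSO was added. After 18 h at 37 C, One-Glo luminescence read following 30 min at room temperature.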

[9] = molecular target: Nuclear receptor subfamily 1 group I member 3 (Homo sapiens) (UniProt Q14994); assay: qHTS assay to identify small molecule antagonists of the constitutive androstane receptor (CAR) signaling pathway (AID 1224838); further: nearly all actives have a fitted effect of over 40% in size
Summary of the method: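 CITCO-stimulated (50 nM final) HepG2 cells stably transfected with hCAR and CYP2B6-2.2kb luciferase were exposed to compounds at 15 concentrations for 24 h at 37 C/5% CO2. A luciferase reagent was added and luminescence recorded after 30 min.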
On the % scale 0 is the no-effect control and ±100 the full control effect.

O=c1n(CCO)c(=O)n(CCO)c(=O)n1CCO
inactive: Potency [1] | Potency [2] | Potency [3] | Potency [4] | Potency [5] | Potency [6]

N=C(N)c1ccc2cc(OC(=O)c3ccc(N=C(N)N)cc3)ccc2c1
inactive: Potency [1] | Potency [2] | Potency [3] | Potency [4] | Potency [5] | Potency [6] | Potency [7] | outcome [8]

COC(=O)c1ccc(C)cc1C1=NC(C)(C(C)C)C(=O)N1 (configuration not stated)
inactive: Potency [1] | Potency [2] | Potency [4] | Potency [9] | Potency [5] | Potency [6] | Potency [7] | outcome [8]

C=CCS(=O)(=O)O
inactive: Potency [1] | Potency [2] | Potency [3] | Potency [4] | Potency [5] | Potency [6] | Potency [7] | outcome [8]

Nc1cc(=O)[nH]c(N)n1
inactive: Potency [1] | Potency [2] | Potency [4] | Potency [9] | Potency [5] | Potency [6]

CCCCCOC(=O)CCCCC
inactive: Potency [1] | Potency [2] | Potency [3] | Potency [4] | Potency [5] | Potency [6] | outcome [8]

COC(=O)CCSCCC(=O)OC
inactive: Potency [1] | Potency [2] | Potency [3] | Potency [4] | Potency [5] | Potency [6] | outcome [8]

Cc1nc2c([nH]1)c(=O)n(C)c(=O)n2Cc1ccco1
inactive: Potency [1] | Potency [2] | Potency [3] | Potency [4] | Potency [5] | Potency [6]

O=C(O)CCCc1ccccc1
inactive: Potency [1] | Potency [2] | Potency [3] | Potency [4] | Potency [5] | Potency [6] | Potency [7] | outcome [8]

N=c1nc(N2CCCCC2)cc(N)n1O
inactive: Potency [1] | Potency [2] | Potency [4] | Potency [9] | Potency [5] | Potency [6]

CCCC(=O)O[C@]1(C(=O)CO)CC[C@H]2[C@@H]3CCC4=CC(=O)CC[C@]4(C)[C@H]3[C@@H](O)C[C@@]21C
inactive: Potency [1] | Potency [2] | Potency [3] | Potency [4] | Potency [5] | Potency [6] | Potency [7] | outcome [8]

CCc1ccc(O)c(OC)c1
inactive: Potency [1] | Potency [2] | Potency [3] | Potency [4] | Potency [5] | Potency [6] | outcome [8]

CC(=O)CC(C)(C)C1CCCCC1
inactive: Potency [1] | Potency [2] | Potency [3] | Potency [4] | Potency [5] | Potency [6] | Potency [7] | outcome [8]

CC(C)CNCC(C)C
inactive: Potency [1] | Potency [2] | Potency [4] | Potency [9] | Potency [5] | Potency [6] | Potency [7] | outcome [8]

CC(=O)OC/C=C(\C)CC/C=C(\C)CCC=C(C)C
inactive: Potency [1] | Potency [2] | Potency [3] | Potency [4] | Potency [5] | Potency [6] | Potency [7] | outcome [8]

CN1C(=O)N(C)C(O)C1O (configuration not stated)
inactive: Potency [1] | Potency [2] | Potency [3] | Potency [4] | Potency [5] | Potency [6] | Potency [7] | outcome [8]

Oc1ccc(C2CNCCc3c2cc(O)c(O)c3Cl)cc1 (configuration not stated)
inactive: Potency [1] | Potency [2] | Potency [4] | Potency [9] | Potency [5] | Potency [6]

NC(=O)c1ccc([N+](=O)[O-])cc1
inactive: Potency [1] | Potency [2] | Potency [3] | Potency [4] | Potency [5] | Potency [6] | Potency [7] | outcome [8]

NCCCNCCSP(=O)(O)O
inactive: viability change, negative = cytotoxic [1] 2.57% [at 8.39 µM] | activity change, negative = inhibition [2] 0.729% [at 10.5 µM] | viability change, negative = cytotoxic [3] 10.5% [at 8.39 µM] | activity change, negative = cytotoxicity [4] 2.76% [at 8.39 µM] | activation [5] -1.23% [at 8.39 µM] | viability change, negative = cytotoxic [6] 11.6% [at 8.39 µM]

CCN(CC)CCNC(=O)c1cc(S(C)(=O)=O)ccc1OC
inactive: Potency [1] | Potency [2] | Potency [4] | Potency [6]

COc1c(N2C[C@@H]3CCCN[C@@H]3C2)c(F)cc2c(=O)c(C(=O)O)cn(C3CC3)c12
inactive: Potency [1] | Potency [2] | Potency [4] | Potency [9] | Potency [5] | Potency [6] | outcome [8]

CCN(Cc1ccncc1)C(=O)C(CO)c1ccccc1 (configuration not stated)
inactive: Potency [1] | Potency [3] | Potency [4] | Potency [9] | Potency [5] | Potency [6]

COC(=O)c1cc(C(=O)OC)cc(S(=O)(=O)O)c1
inactive: Potency [1] | Potency [2] | Potency [4] | Potency [9] | Potency [5] | Potency [6] | Potency [7] | outcome [8]

CC(=O)Nc1c(I)cc(I)c(C(=O)O)c1I
inactive: Potency [1] | Potency [2] | Potency [4] | Potency [9] | Potency [5] | Potency [6] | outcome [8]

C1CN(CCOCCN2CCOCC2)CCO1
inactive: Potency [1] | Potency [2] | Potency [4] | Potency [5] | Potency [6] | Potency [7] | outcome [8]

CC(=O)OCC(CCn1cnc2cnc(N)nc21)COC(C)=O
inactive: Potency [1] | Potency [2] | Potency [4] | Potency [6]

CC(C)(CC(=O)O)C(=O)O
inactive: Potency [1] | Potency [2] | Potency [4] | Potency [9] | Potency [5] | Potency [6] | Potency [7] | outcome [8]

NC(=O)COCCN1CCN(C(c2ccccc2)c2ccc(Cl)cc2)CC1 (configuration not stated)
inactive: Potency [1] | Potency [2] | Potency [4] | Potency [5] | Potency [6] | Potency [7] | outcome [8]

Cc1c(O)cccc1O
inactive: Potency [1] | Potency [2] | Potency [4] | Potency [9] | Potency [5] | Potency [6] | outcome [8]

C=CCCCCCCCCC=O
inactive: Potency [1] | Potency [2] | Potency [4] | Potency [9] | Potency [5] | Potency [6] | Potency [7] | outcome [8]

CC[N+](C)(C)c1cccc(O)c1
inactive: Potency [1] | Potency [4] | Potency [9] | Potency [5] | Potency [6]

CCOC(=O)[C@H](CCc1ccccc1)N[C@@H](C)C(=O)N1[C@H](C(=O)O)C[C@@H]2CCC[C@@H]21
inactive: Potency [1] | Potency [2] | Potency [4] | Potency [9] | Potency [5] | Potency [6] | Potency [7] | outcome [8]

NCCc1cnc[nH]1
inactive: Potency [1] | Potency [4] | Potency [9]

CCOC(=O)CC(C)=O
inactive: Potency [1] | Potency [3] | Potency [4] | Potency [6]

N=C(N)c1ccccc1
inactive: Potency [1] | Potency [2] | Potency [4] | Potency [5] | Potency [6]

CCCCOCCOCCOCc1cc2c(cc1CCC)OCO2
inactive: Potency [1] | Potency [3] | Potency [4] | Potency [9] | Potency [6]
active: Potency [5] 7.79 µM and 11.9 µM

CCOC(C)(C)C
inactive: Potency [1] | Potency [2] | Potency [4] | Potency [5] | Potency [7] | outcome [8]

CCCCC/C=C\CCC=O
inactive: Potency [1] | Potency [3] | Potency [4] | Potency [5]

NS(=O)(=O)c1ccccc1Cl
inactive: Potency [1] | Potency [2] | Potency [4] | Potency [9] | Potency [5] | Potency [6] | outcome [8]

O=C(CCCN1CCN(c2ccccn2)CC1)c1ccc(F)cc1
inactive: Potency [1] | Potency [2] | Potency [4] | Potency [9] | Potency [5] | outcome [8]

CC(C)OC(=O)c1ccccc1
inactive: Potency [1] | Potency [2] | Potency [4] | Potency [9] | Potency [5] | Potency [6] | Potency [7] | outcome [8]

COC(=O)NN
inactive: Potency [1] | Potency [2] | Potency [4] | Potency [9] | Potency [5] | outcome [8]

O=C1CCCC(=O)C1
inactive: Potency [1] | Potency [2] | Potency [4] | Potency [5] | Potency [6] | Potency [7] | outcome [8]

CC(C)(C)c1ccc(O)c(O)c1
inactive: Potency [3] | Potency [4] | Potency [9]
active: Potency [2] 32.8 µM and 22.4 µM | Potency [5] 63.2 µM and 24.3 µM

ClC(Cl)(Br)Br
inactive: Potency [1] | Potency [2] | Potency [4] | Potency [9] | Potency [5] | Potency [6] | Potency [7] | outcome [8]

O=C(O)CCCl
inactive: Potency [1] | Potency [2] | Potency [4] | Potency [5] | Potency [7] | outcome [8]

CCOC(=O)CCC(C)=O
inactive: Potency [1] | Potency [2] | Potency [4] | Potency [5] | Potency [7] | outcome [8]

O=C[C@H](O)[C@@H](O)[C@H](O)[C@H](O)CO
inactive: Potency [1] | Potency [2] | Potency [4] | Potency [9] | Potency [5] | Potency [6] | Potency [7] | outcome [8]

COc1nc(N)nc2c1ncn2[C@@H]1O[C@H](CO)[C@@H](O)[C@@H]1O
inactive: Potency [1] | Potency [2] | Potency [4] | Potency [9] | Potency [5] | Potency [6] | Potency [7] | outcome [8]

OC[C@]1(O)OC[C@@H](O)[C@H](O)[C@@H]1O
inactive: Potency [1] | Potency [2] | Potency [4] | Potency [5]

CCC(C)C1CCCCC1=O (configuration not stated)
inactive: Potency [1] | Potency [2] | Potency [4] | Potency [9] | Potency [5] | Potency [6] | Potency [7] | outcome [8]

CC(C)NCCCC1(C(N)=O)c2ccccc2-c2ccccc21
inactive: Potency [1] | Potency [2] | Potency [4] | Potency [9] | Potency [5] | Potency [6] | Potency [7] | outcome [8]

CC/C=C\CCOC(C)=O
inactive: Potency [1] | Potency [2] | Potency [4] | Potency [9] | Potency [5] | Potency [7] | outcome [8]

COc1ccc(CCN(C)CCCC(C#N)(c2cc(OC)c(OC)c(OC)c2)C(C)C)cc1OC (configuration not stated)
active: Potency [1] 29.8 µM
inactive: Potency [2] | Potency [5] | Potency [6]
